# Source: PubChem
# Rows were chosen to be rich in hits. Some 18% of all compounds tested hit in one or more screens of this group.
# PLK1 PBD inh: qHTS for Inhibitors of PLK1-PDB (polo-like kinase 1 - polo-box domain): Primary Screen | Serine/threonine-protein kinase PLK1 (Homo sapiens), P53350 | Plk1 PBD binding of FITC phosphopeptide, fluorescence polarization | Potency, µM, most hits filed as inhibitors | 360,000 tested, 2.8% active; also: series mostly up to about 57 µM; nearly all actives have a fitted effect of over 65% in size
# TDP1 cell CPT: qHTS for Inhibitors of human tyrosyl-DNA phosphodiesterase 1 (TDP1): qHTS in cells in presence of CPT; 420,000 tested, 12% active; chicken DT40 Tdp1-/-;hTDP1 cells + 20 nM CPT, ATP luminescence, 48 h; Potency, µM (series often up to 46.2 µM), hits mostly inhibitors; also: nearly all actives have a fitted effect of over 55% in size
#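 Chicken DT40 Tdp1-/- cells stably complemented with human TDP1 were seeded at 400 cells/well in medium containing 20 nM camptothecin, exposed to pin-transferred compounds, and grown at 37 °C for at least 48 hr. Viability was read as ATP luminescence.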
# TDP1 inh: qHTS Assay for Inhibitors of Tyrosyl-DNA Phosphodiesterase (TDP1); Potency, µM (doses to about 130 µM), usual class: inhibitors; 350,000 tested, 0.28% active; recombinant TDP1, AlphaScreen DNA substrate cleavage; Tyrosyl-DNA phosphodiesterase 1 (Homo sapiens), Q9NUW8; AID 485290, 2010; also: nearly all actives have a fitted effect of over 40% in size
# Target sequence (Q9NUW8 whole entry, looked up): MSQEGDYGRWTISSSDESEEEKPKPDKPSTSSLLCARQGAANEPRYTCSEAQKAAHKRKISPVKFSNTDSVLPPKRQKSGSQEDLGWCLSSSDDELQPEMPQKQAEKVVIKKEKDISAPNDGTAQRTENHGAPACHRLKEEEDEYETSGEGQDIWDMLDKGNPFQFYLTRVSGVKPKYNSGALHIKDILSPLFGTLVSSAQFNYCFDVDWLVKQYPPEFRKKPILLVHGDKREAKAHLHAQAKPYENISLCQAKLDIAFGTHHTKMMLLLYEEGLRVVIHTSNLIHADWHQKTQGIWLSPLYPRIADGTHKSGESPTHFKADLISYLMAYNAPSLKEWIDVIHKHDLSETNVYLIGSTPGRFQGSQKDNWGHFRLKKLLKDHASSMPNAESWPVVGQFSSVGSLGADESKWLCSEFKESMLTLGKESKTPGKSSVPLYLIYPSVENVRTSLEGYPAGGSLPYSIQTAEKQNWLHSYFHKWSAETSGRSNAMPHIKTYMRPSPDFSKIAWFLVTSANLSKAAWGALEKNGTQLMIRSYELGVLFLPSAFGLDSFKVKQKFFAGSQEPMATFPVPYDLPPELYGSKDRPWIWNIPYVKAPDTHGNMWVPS
#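 Enzyme-compound mixtures sat 15 min at room temperature, followed by a 5 min reaction with 15 nM final substrate and 10 min with AlphaScreen beads. Recombinant human Tdp1 was used at 1 nM final.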
# KAT2A inh: qHTS Assay for Inhibitors of GCN5L2 | Histone acetyltransferase KAT2A (Homo sapiens), Q92830 | AID 504327, 2011 | 390,000 tested, 0.21% active | Potency, µM (series often up to 58.9 µM), most hits filed as inhibitors | GCN5L2 HAT assay, ThioGlo1 CoA-SH fluorescence
#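 Compounds, pin-transferred from DMSO stocks, meet 20nM GCN5L2 for 15 min before the reaction begins with H3(1-25) peptide (75uM) and acetyl-CoA (70uM). Thiol-reactive ThioGlo1 reports CoA release over 20 min at room temperature.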
# DT40 TDP1 no CPT: qHTS for Inhibitors of human tyrosyl-DNA phosphodiesterase 1 (TDP1): qHTS in cells in absence of CPT. Potency, µM (doses to about 46.2 µM), actives largely listed as inhibitors. DT40 Tdp1-/- hTDP1 cells, no CPT, ATP luminescence, 48 h. 420,000 tested, 15% active; also: nearly all actives have a fitted effect of over 55% in size
#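 Chicken DT40 Tdp1-/- cells stably complemented with human TDP1 were seeded at 400 cells/well with DMSO in place of 20 nM camptothecin. After compound pinning, cells grew at least 48 hr at 37 °C; viability read by CellTiter-Glo luminescence.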
# VDR inhibitor: Inhibitors of the vitamin D receptor (VDR): qHTS | Vitamin D3 receptor (Homo sapiens), P11473 | VDR-SRC2-3 peptide fluorescence polarization, 2 h | Potency, µM, most hits filed as inhibitors | 400,000 tested, 0.93% active
#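 Signal is fluorescence polarization, reporting how far test compounds block the interaction of VDR with the SRC2-3 coregulator peptide after a 2 h room-temperature incubation.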
# Hits are given with their value; n = inactive; u = inconclusive; x = not tested or not shown; ! = not active in a repeat; [ ] = remark or other dose. Calls follow the shape of the dose curve; as a rule, active = well fitted curve in the direction sought with a large enough effect; inconclusive = small, poorly fitted or top-dose-only effect, or another doubt; inactive = no such curve, though single readings can be large; an effect the other way counts as inactive or inconclusive.
SMILES,PLK1 PBD inh,TDP1 cell CPT,TDP1 inh,KAT2A inh,DT40 TDP1 no CPT,VDR inhibitor
O=S(=O)(c1ccc(F)cc1)N1CCN(C(=S)NCC2CCCO2)CC1 (stereo not given),n,n,n,n,n,n
CN(Cc1cccs1)c1ncnc2sccc12,n,u,n,n,16µM,n
N#Cc1c(N)n(CCOC(=O)c2cccc([N+](=O)[O-])c2)c2nc3ccccc3nc12,n,n,n,n,10µM,n
CCN(C(=O)c1cc2c(s1)-c1ccccc1OC2)c1cccc(C(F)(F)F)c1,x,18µM,n,n,18µM,n
COc1ccc(CN2C(=O)c3ccccc3C2c2nnnn2C(C)C)cc1OC (stereo not given),n,n,x,x,n,x
COc1cccc([C@H]2Nc3ccc(S(=O)(=O)Nc4cc(C)ccc4C)cc3[C@H]3C=CC[C@H]32)c1,x,3.7µM,x,n,5.2µM,n
COc1ccc(N(CC(=O)NCc2ccccc2Cl)S(=O)(=O)c2c(C)[nH]c(=O)[nH]c2=O)cc1,x,n,n,n,n,n
CC(C)(C)C(=O)Nc1ccc(C(=O)Nc2cccc(Oc3ccc(C(=O)O)c(C(=O)O)c3)c2)cc1,n,n,35µM,n,n,n
O=C(CCn1c(=O)c2sccc2n(Cc2cccc(F)c2)c1=O)NCc1ccc2c(c1)OCO2,x,n,n,n,n,n
CCOc1c(Br)cc(CNC2CCCCCCC2)cc1OC,n,21µM,n,n,15µM,n
CN(C)S(=O)(=O)N1CCC(N2CCN(Cc3ccc(F)cc3)C(=O)C2=O)CC1,x,n,n,n,n,n
Fc1ccccc1/C=N/n1cc(-c2ccccc2)[nH]c1=S,n,15µM,n,n,8.2µM,n
CCC(C)[C@H]1CNC(=S)N1CCc1cccc2ccccc12 (stereo not given in full),n,u,n,n,n,n
CN(Cc1ccccc1)N=Nc1ccccc1,n,n,x,x,u,x
Cc1nn(Cc2ccc(Cl)c(Cl)c2)c(C)c1NC(=O)c1noc2c1CCc1ccccc1-2,x,5.8µM,n,n,5.8µM,n
COc1ccccc1N(CC(=O)N1CCCC1)S(=O)(=O)c1cc([N+](=O)[O-])ccc1Cl,n,16.4µM,n,n,u,n
COc1ccc2nc(NC(=O)C3CCN(S(=O)(=O)c4cccs4)CC3)sc2c1,n,23µM,n,n,29µM,n
COCCN(C(=O)c1ccc2c(c1)S(=O)(=O)N=C1CCCCCN12)c1c(N)n(CC(C)C)c(=O)[nH]c1=O,n,n,x,x,n,n
Cc1ccc(-c2nc(Nc3cccc(O)c3)c3ccccc3n2)cc1,n,21µM,x,n,23µM,n
COc1cccc(/C=N/NC(=O)CNC(=O)C(c2ccccc2)c2ccccc2)c1O,n,7.3µM,n[0.0935 µM],n,5.8µM,n
C/C(=N/Nc1ccnc2cc(Cl)ccc12)c1ccc(O)cc1,n,u,n,n,u,n
O=C(N/N=C/c1cccc(O)c1)c1cc(-c2ccc3c(c2)OCO3)n[nH]1,n,21µM,n,n,21µM,n
CCc1cccc(CC)c1NC(=O)c1ccc2c(c1)CCN2S(=O)(=O)c1ccccc1,x,n,n,n,n,n
COc1ccccc1CNC(=O)C(=O)NCC(c1ccco1)S(=O)(=O)c1ccc(C)cc1 (stereo not given),x,u,n,n,u,n
CCOc1ccc2nc(N(Cc3cccnc3)C(=O)c3cccs3)sc2c1,x,n,n,n,n,n
SMILES,PLK1 PBD inh,TDP1 cell CPT,TDP1 inh,KAT2A inh,DT40 TDP1 no CPT,VDR inhibitor
O=C(COc1ccc(C(=O)c2ccccc2)cc1)Nc1cccnc1,n,5.2µM,u,n,2.9µM,n
O=C(O)c1cccc(Nc2nc(-c3ccccc3)nc3ccccc23)c1,n,n,x,n,n,n
COc1ccccc1CNC(=S)Nc1ccc(S(N)(=O)=O)cc1,21µM,n,x,n,n,n
OCCNc1nc(Nc2cccc(O)c2)nc2ccccc12,n,u,n,n,u,n
Cn1cnc2c(=O)sc3ccccc3c21,n,n,x,x,u,n
CCOC(=O)CNc1nc(C(C)(C)C)nc2c1nnn2Cc1ccccc1Cl,n,u,n,n,26µM,n
CCOc1cc(C=O)cc(N=Nc2cccc([N+](=O)[O-])c2)c1O,n,n,n,n,n,n
O=C(Cc1ccc(Cl)cc1)c1c(O)cc(O)cc1O,x,n,n,n,n,u
O=C(COc1ccccc1C(=O)Nc1ccccc1)c1ccc(F)cc1,n,u,n,n,u,n
CCn1cc(CN2CCCC(C(=O)Nc3cccc(-c4cc5ccccc5[nH]4)c3)C2)c(C)n1 (stereo not given),n,23µM,n,n,u,n
CCN(CC(=O)Nc1c(F)cccc1F)C(=O)Cc1sc(C)nc1-c1ccc(F)cc1,n,n,n,n,n,n
Cc1nnc(SCC(=O)NCc2ccccc2F)c2nn(-c3ccc(Cl)cc3)c(C)c12,x,13µM,n,n,8.2µM,n
O=C(c1cccc(F)c1)N1CCN(c2cccc(C(F)(F)F)c2)CC1,n,u,n,n,u,n
CCCNC(=O)C1(C)CCCN(Cc2cccc(Oc3ccccc3)c2)C1 (stereo not given),n,u,x,x,u,x
COc1cccc(OC)c1OCCNCC1COc2ccccc2O1 (stereo not given),n,15µM!,n,n,u,n
O=C(COc1ccccc1Cl)Nc1cc(-c2ccccc2F)nn1-c1ccccc1,x,u,n,n,9.2µM,n
CCC(C(=O)Nc1cc(C(F)(F)F)ccc1Cl)n1nc(C)c2sc3ccccc3c2c1=O (stereo not given),x,23.1µM,n,n,16.4µM,n
O=C(Cn1ncc2c1-c1ccccc1OC2)N1CCN(Cc2ccc3c(c2)OCO3)CC1,n,n,n,n,u,n
COCCN1Cc2cc3cc(C)ccc3nc2SC1=Nc1ccc(OC)cc1,n,u,n,n,u,n
